Only some compounds are listed: those with a hit (about 2.4% of all), similar ones and a draw of the others.
Pol kappa inh – blocks human DNA polymerase kappa activity. Potency, µM (top dose mostly 107 µM), without a hit: at the highest dose activity, negative = inhibition, actives largely listed as inhibitors. Q9UBT6. purified Pol kappa, fluorescent DNA synthesis assay, 10 min. 400,000 compounds, 0.53% hits; further: on the % scale 0 is the no-effect control and ±100 the full control effect
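10 nM Pol kappa preincubated 15 min at room temperature with compounds, then reaction started with substrate at 50 nM final. Fluorescence read kinetically at 0 and 10 min; buffer-only wells served as negative control.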
TDP1 inh – inhibitors of human tyrosyl-DNA phosphodiesterase TDP1; 350,000 compounds, 0.28% hits; Potency, µM (top dose mostly 130 µM), without a hit: top-dose activity change, negative = inhibition, usual class: inhibitors; recombinant TDP1, AlphaScreen DNA substrate cleavage; AID 485290; further: on the % scale 0 is the no-effect control and ±100 the full control effect; nearly all actives have a fitted effect of over 40% in size
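Recombinant E. coli-expressed Tdp1 (1 nM) preincubated with compound 15 min at RT, then 5'-biotin/3'-phosphotyrosine-FITC DNA substrate (15 nM) added for 5 min. AlphaScreen beads (10 ug/ml) added, 10 min RT; tyrosine-FITC cleavage read as signal loss.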
POLI inh – DNA polymerase iota (human) inhibition | Q9UNA4 | Pol iota fluorescent replication assay, 10 min | Potency, µM (doses to about 115 µM), for the others: top-dose activity, negative = inhibition, most hits filed as inhibitors | 390,000 compounds, 1% hits | AID 588590
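Fluorescent replication assay read twice, at 0 min and 10 min after adding 50 nM (final) substrate. Enzyme (10 nM) and compounds were first incubated 15 min at room temperature; enzyme-free buffer wells were negative controls.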
Pol beta inh – DNA polymerase beta (human) inhibition; Pol beta primer extension/strand displacement, fluorescence kinetic; Potency, µM (highest dose often 114 µM), without a hit: at the top dose activity change, negative = inhibition, actives largely listed as inhibitors; P06746; AID 485314; 340,000 compounds, 1.3% hits; further: on the % scale 0 is the no-effect control and ±100 the full control effect
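Homogeneous kinetic assay of primer extension and strand displacement by 10 nM Pol beta, preincubated 15 min at room temperature with compound before 50 nM substrate (final) was added. Read at 0 and 10 min; four-parameter Hill fit.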
Pol eta inh – inhibitors of human DNA polymerase eta; 390,000 compounds, 1.2% hits; Potency, µM (titrated, usually from 114 µM), for inactives: at the highest dose activity change, negative = inhibition, actives largely listed as inhibitors; recombinant Pol eta, fluorescent DNA replication assay; Q9Y253; AID 588591; further: on the % scale 0 is the no-effect control and ±100 the full control effect
Target sequence (Q9Y253 whole entry, looked up): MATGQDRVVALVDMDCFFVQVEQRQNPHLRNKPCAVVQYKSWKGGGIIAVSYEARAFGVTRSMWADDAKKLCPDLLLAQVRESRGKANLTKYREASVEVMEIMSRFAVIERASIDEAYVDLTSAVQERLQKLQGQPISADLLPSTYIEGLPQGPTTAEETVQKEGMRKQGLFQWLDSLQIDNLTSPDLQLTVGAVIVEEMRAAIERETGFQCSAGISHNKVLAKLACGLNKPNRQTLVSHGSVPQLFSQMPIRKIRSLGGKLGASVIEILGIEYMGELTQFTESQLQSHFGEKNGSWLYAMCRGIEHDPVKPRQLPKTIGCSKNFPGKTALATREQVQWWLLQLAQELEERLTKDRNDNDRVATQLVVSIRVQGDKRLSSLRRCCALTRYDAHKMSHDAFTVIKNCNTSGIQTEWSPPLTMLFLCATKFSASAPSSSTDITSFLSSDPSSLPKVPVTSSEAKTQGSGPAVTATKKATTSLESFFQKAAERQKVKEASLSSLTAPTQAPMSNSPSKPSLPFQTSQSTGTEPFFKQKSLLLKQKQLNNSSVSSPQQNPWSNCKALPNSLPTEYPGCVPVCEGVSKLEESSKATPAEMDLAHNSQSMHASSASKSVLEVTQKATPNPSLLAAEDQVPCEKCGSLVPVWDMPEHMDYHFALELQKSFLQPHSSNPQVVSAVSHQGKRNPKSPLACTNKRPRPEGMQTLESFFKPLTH
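Pol eta at 10 nM preincubated with compounds 15 min at room temperature; reaction started with fluorescent substrate (50 nM final) and read kinetically at 0 and 10 min.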
Numbers without * were called inactive; ? = inconclusive; · = no result shown; ! = not confirmed by another sample; [ ] = dose if it differs, or a comment. The call rests on the fitted dose curve; in most records, active means well fitted curve in the direction sought with a large enough effect; inconclusive means small, poorly fitted or top-dose-only effect, or another doubt; inactive means no such curve, though single readings can be large; an effect the other way counts as inactive or inconclusive. Potency means the concentration at half of the fitted maximal effect.

SMILES	Pol kappa inh	TDP1 inh	POLI inh	Pol beta inh	Pol eta inh
Cc1ccc(-c2cc(C(=O)N3CCOCC3)c3ccccc3n2)o1	-22%	1%	79µM*	·	-14%
COC(=O)C1=CO[C@@H](O[C@H]2OC(CO)C(O)C(O)C2O)C2C1CC(O)C2C (stereo partly drawn)	-11%[60.1 µM]	1%[56.1 µM]	·	·	·
O=C(Nc1ccccc1)c1nc[nH]c1C(=O)NCCN(CCNC(=O)c1[nH]cnc1C(=O)Nc1ccccc1)CCNC(=O)c1[nH]cnc1C(=O)Nc1ccccc1	-32%	2%	79µM*	·	-9%
COc1ccc(C(=O)Nc2cccc(NC(C)=O)c2)cc1OC	?	-3%	?	8.9µM*	?
CCNc1nc(NCC)n2c(SCC(=O)Nc3ccccc3)nnc2n1	-6%	5%	151%	1%	-14%
CC(=O)C1=C(c2ccccc2)NC(=S)NC1c1ccc(O)c(O)c1 (stereo not drawn)	-49%	-3%	18µM*	4µM*	?
C#CCOCCOCCOCCNc1nc(N2CCN(C(=O)[C@H](Cc3ccc(O)cc3)n3cc([C@@H](N)CC(C)C)nn3)CC2)nc(N2CCN(C(=O)[C@H](Cc3cc4ccccc4[nH]3)n3cc([C@@H](N)CC(C)C)nn3)CC2)n1	-4%	6%	?	35µM*	-19%
O=c1c(O)c(-c2ccc(O)c(O)c2)oc2c(OC[C@@H]3O[C@@H](O)[C@@H](O)[C@H](O)[C@H]3O)c(O)cc(O)c12	0.32µM*	·	·	·	·
COc1ccc(CCNC(=O)CCCn2nc(C)c3sc4ccccc4c3c2=O)c(OC)c1	-21%	3%	?	-18%	-5%
COc1ccc(NC(=O)/C(Cl)=C(/Cl)S(=O)Cc2ccccc2)cn1 (stereo not drawn)	-12%	5%	32µM*	19%	-16%
CC(C)C(C)NC(=O)CSc1nc2scc(-c3ccco3)c2c(=O)n1-c1ccccc1 (stereo not drawn)	-19%	-2%	?	-4%	?
Cc1cccc(C)c1Nc1nnc(SC/C(O)=C(\C#N)c2nc3ccccc3[nH]2)s1	-16%	10%	-8%	?	18µM*
O=C(CCN1C(=O)c2ccccc2C1=O)NCc1ccc(F)cc1	-9%	·	-6%	-18%	-6%
Cc1ccc(NC(=O)C(=O)Nc2ccc(C)cn2)nc1	-5%	3%	22%	5%	-8%
CC1CC(=O)c2c(cc3c(-c4c(O)cc(O)c5c(O)c6c(cc45)OC(C)CC6=O)c(O)cc(O)c3c2O)O1 (stereo not drawn)	?	4%	1.1µM*	18µM*	10µM*
O=C(O)c1ccc(N2C(=O)CCCC2=O)cc1	4%	·	-5%	1%	-5%
Oc1ccc(Cl)cc1C1C=C(c2ccc3c(c2)OCO3)NC(c2ccc(Cl)cc2)N1 (stereo not drawn)	0%	2%	?	·	·
COc1ccc(OC)c(/C=c2\sc3nc(-c4cccs4)nn3c2=O)c1	-11%	-3%	21%	?	?
COc1ccccc1NS(=O)(=O)c1cc(NC(=O)CNC(=O)c2ccccc2)ccc1C	-16%	0%	0%	25%	-14%
CCCS(=O)(=O)N1CCC(C(=O)NCCOC)CC1	-4%[60.1 µM]	5%	11%	5%	-13%
COc1ccccc1-c1nn2c(-c3cc(C)[nH]n3)nnc2s1	11%	8%	?	·	·
NC(=O)NN=C1c2cc(S(=O)(=O)N3CCOCC3)ccc2-c2ccc(S(=O)(=O)N3CCOCC3)cc21	3%	2%	7%	·	·
COc1ccc(/C=C2\SC(=S)N(CCC(=O)NCCCn3ccnc3)C2=O)cc1	11%	7%	-6%	-1%	-16%
COc1ccc2c(c1)Cc1sc(NC(=O)c3ccccc3C)nc1-2	-10%	4%	3.5µM*	12%	·
CC(C)c1ccc(/C=C2\SC(=O)N(CC(=O)NC3CCS(=O)(=O)C3)C2=O)cc1 (stereo not drawn)	-16%	-6%	16µM*	?	50µM*
SMILES	Pol kappa inh	TDP1 inh	POLI inh	Pol beta inh	Pol eta inh
O=S1(=O)CCO[C@H]2CCCC[C@@H]2N1Cc1ccccc1F	-6%	·	6%	·	·
CN(C)c1ccc(CNC(=O)CCS(=O)(=O)c2ccc3c(c2)n(C)c(=O)c(=O)n3C)cc1	0%	·	5%	25µM*	-16%
C/C=C/c1ccc(OCC(=O)O)c(OC)c1	-21%	3%	-12%	?	35µM*
N/C(=N\OC(=O)c1ccc(Br)cc1)c1cccc([N+](=O)[O-])c1	-9%	·	?	18µM*	1%
CC(C)c1ccc(Nc2ncnc3c2nc2n3CCCC2)cc1	-9%	9%	22%	-18%	-28%
O=C(N/N=C/c1ccoc1)c1ccccc1O	?	-12%	?	22µM*	45µM*
CC(=O)N1CCc2cc(S(=O)(=O)NC(C(=O)NC3CCCc4ccccc43)C(C)C)ccc21 (stereo not drawn)	-11%	-2%	-14%	32µM*	-9%
COc1ccc(N2CCN(C(=O)Nc3cn(CC(C)C)c(=O)c4ccccc34)CC2)cc1	-19%	6%	43%	1%	-20%
O=C(CSc1ccc(Cl)cc1)Nc1cccc(-c2nc3ccccc3[nH]2)c1	-29%	-5%	?	-12%	?
C/C(=N\NC(=O)c1ccc(F)cc1)c1ccc(N2CCOCC2)cc1	-14%	0%	28%	20%	-17%
Cc1oc(-c2ccc(Cl)cc2)cc1-c1nn2c(-c3ccco3)nnc2s1	·	?	·	20µM*	·
CC1CCC/C(=C\Nc2ccc(O)cc2)C1=O (stereo not drawn)	-20%	4%	8.9µM*	7%	-1%
COC(=O)CN1C(=O)C(C)(C)c2cc(S(=O)(=O)Nc3ccc(C(C)C)cc3)ccc21	-9%[60.1 µM]	1%	31%	-1%	-23%
CCOC(=O)N1CCc2c(sc3c2c(=O)n(Cc2ccccc2)c(=O)n3Cc2ccccc2Cl)C1	1%	6%	34%	4%	-12%
O=c1cc(-c2ccccc2)nc2c(-c3ccccc3)c(C(F)(F)F)[nH]n12	-12%	3%	20%	79µM*	?
Cc1oc(-c2ccccc2F)nc1Cn1c(SCc2ccccc2F)nc2ccncc21	-26%	10%	-29%	6%	-10%
Cc1nn(CCCC(=O)NCc2ccccc2)c(=O)c2c1sc1ccccc12	?	0%	?	79µM*	·
C=CCn1c(SC(F)F)nc2scc(-c3ccco3)c2c1=O	-10%	4%	9%	9%	-18%
Cc1ccc(Cl)cc1NC1=C/C(=N\S(=O)(=O)c2cccs2)c2ccccc2C1=O	-5%	11%	4µM*	3%	?
COC(=O)CCn1cnc2onc(-c3cc(F)cc(F)c3)c2c1=O	-16%	1%	13%	-7%	-17%

Screening results from PubChem.
